Test results taken from paper PMC7819943, “Rice protein-binding microarrays: a tool to detect cis-acting elements near promoter regions in rice”.
Over roughly 35,000 sequences, “fluorescence intensity (a.u.)” has its median near 10,000; the highest 2% begin near 52,000. The list comes from a sample in which the highest values are over-represented; it also holds similar and randomly drawn sequences.

Molecular target: T1, OsWOX13 (Oryza sativa, UniProt Q5QMM3 1-267)
T1 sequence: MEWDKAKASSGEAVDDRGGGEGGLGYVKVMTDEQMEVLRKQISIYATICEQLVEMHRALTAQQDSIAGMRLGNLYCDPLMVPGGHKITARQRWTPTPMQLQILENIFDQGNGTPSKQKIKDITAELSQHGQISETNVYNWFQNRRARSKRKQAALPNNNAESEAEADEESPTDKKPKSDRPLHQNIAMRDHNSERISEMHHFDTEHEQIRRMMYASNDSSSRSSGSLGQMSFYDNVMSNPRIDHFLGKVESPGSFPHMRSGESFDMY
Assay: protein-binding microarray (RPBM); PBS, 2% BSA, 51.3 ng/ul salmon testes DNA, 50 uM zinc acetate, 200 nM TF, 25 C, 1 h; high values mean tight binding
Conditions: protein: recombinant; tags: N-terminal polyhistidine and DsRed monomer fusion (pET32a); label: CyDye5-dUTP incorporated in the synthesized complementary strand; 3' TTTTT single-stranded linker to array surface; dsDNA, one strand shown
Summary of the method: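 Transcription factors, each fused N-terminally to a polyhistidine tag and DsRed, were expressed in E. coli BL21-CodonPlus and purified on Ni–NTA. A custom Agilent array was made double-stranded by primer extension with Cy5-dUTP and blocked with 2% BSA. It was incubated with 200 nM protein in PBS, 2% BSA, salmon testes DNA and 50 µM zinc acetate at 25 °C for 1 h, then washed. The binding signal is per-feature fluorescence intensity (arbitrary units) read on an Axon 4000B scanner.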

Sequence	binding signal
TCGAAAATTGGTTTTGTTAATATACTAGGACTGATTTCAGCGGAGTCACCTAGTGCAG	6190 fluorescence intensity (a.u.)
TTTTGAAATTTCAGATTATTTTGTGTGGTTTTGTAATTTGCGGAGTCACCTAGTGCAG	4570 fluorescence intensity (a.u.)
ATGACTTGACGAGGTAAATAAAATTGGACCGGGCAGCAAACGGAGTCACCTAGTGCAG	3900 fluorescence intensity (a.u.)
CTTGATTTATTATTTACCATGTTAGAAATGTTTATTTATACGGAGTCACCTAGTGCAG	29600 fluorescence intensity (a.u.)
AAAATTCATGATTGATTTTGTAGTGGATCAACCTTGCCAACGGAGTCACCTAGTGCAG	52400 fluorescence intensity (a.u.)
TATGTTCTTGATTTGTCCTGTTACATTGCTGACATATGTGCGGAGTCACCTAGTGCAG	8650 fluorescence intensity (a.u.)
ATCCTTATTTGATTCCTGATCAAATTAATACTGCTGCTTTCGGAGTCACCTAGTGCAG	3200 fluorescence intensity (a.u.)
CAGGTAATGGATTGATTGCAGGGTTGGGATTTGACCAGGTCGGAGTCACCTAGTGCAG	51800 fluorescence intensity (a.u.)
TTTGGTTGGATTGGATTGGATTGGATTGGCTGCTTCCCTGCGGAGTCACCTAGTGCAG	25000 fluorescence intensity (a.u.)
CCCCAAATCCCACTCCAATCACCACCGCTTCTTCTCCTCCCGGAGTCACCTAGTGCAG	6580 fluorescence intensity (a.u.)
AGCCCGATAATTAGATTGATTATAGACATGACTACATATACGGAGTCACCTAGTGCAG	18200 fluorescence intensity (a.u.)
GATAATGATATGACCATGGTGATTTCGTCAATCTCAATACCGGAGTCACCTAGTGCAG	12100 fluorescence intensity (a.u.)
CTTTAGTCTCTGACACTAATTTAGAGTATTAAATATAGACCGGAGTCACCTAGTGCAG	3810 fluorescence intensity (a.u.)
CCAAATCAATCAAATCGCATTCCACCAATTCTCCACTCTCCGGAGTCACCTAGTGCAG	27300 fluorescence intensity (a.u.)
GCATAACTAATTGTTGTTGCACATATTTTCTTTATAAAGCCGGAGTCACCTAGTGCAG	15500 fluorescence intensity (a.u.)
CATATGACCAGTTTAACTGCCATCATGCAGACACACAGGACGGAGTCACCTAGTGCAG	3410 fluorescence intensity (a.u.)
AAGATTTAATTGTTACGAACACAACGGCGTAATCGGATCGCGGAGTCACCTAGTGCAG	36000 fluorescence intensity (a.u.)
CCTCATCCCTGATTGTGATTTTCTTTCCACACCACCCGGACGGAGTCACCTAGTGCAG	19500 fluorescence intensity (a.u.)
TTCATTAATCACAGATTCAATTTGCTCCTATATATAATCCCGGAGTCACCTAGTGCAG	12700 fluorescence intensity (a.u.)
CTTGATTGGATCAGGATCATTTGGCATGGTTTACAAGGGCCGGAGTCACCTAGTGCAG	65100 fluorescence intensity (a.u.)
TTGGACACTAATTATAAATATTAAATATAGACTATTAATACGGAGTCACCTAGTGCAG	4640 fluorescence intensity (a.u.)
TAGATGATTGCACTAGATTTTGCTTTGTGTACTTATTGAACGGAGTCACCTAGTGCAG	32900 fluorescence intensity (a.u.)
AAAATTAAATGCGATCAATCAGAGCCGTCCATATCTCTGCCGGAGTCACCTAGTGCAG	33400 fluorescence intensity (a.u.)
AATTATTTAAATCAATGTAACTCAAAAGTTAATAAACGTGCGGAGTCACCTAGTGCAG	13100 fluorescence intensity (a.u.)
TATTAATTGAGTGAGATTTGGGGTATTCAGTCGACTGGCACGGAGTCACCTAGTGCAG	54900 fluorescence intensity (a.u.)
GAGCTATTGATTGATTGATTGCTGATCGCTTCCAGTTCCACGGAGTCACCTAGTGCAG	54700 fluorescence intensity (a.u.)
CCAAACAGATTGAACTCGACGATTGGACGAATACGGCGATCGGAGTCACCTAGTGCAG	58900 fluorescence intensity (a.u.)
TCCTTTATTATCTGTAATTGTAAAATCTTCAGATGAACACCGGAGTCACCTAGTGCAG	6210 fluorescence intensity (a.u.)
